Where “and” joins values, the source holds several entries; their conditions need not be identical. Equal values may be shown once. Results filed as inconclusive are left out. Where a call stands in place of a potency, no number is given. More than one record can exist for a structure, and the calls need not agree. Calls of active or inactive are those of the source. Unless noted, calls follow the shape of the dose curve; as a rule, active = well fitted inhibition curve with a large enough effect in the repeat runs; inconclusive = weak or mixed curves; inactive = no such curve, though single readings can be large or run the other way.
assay: qHTS assay to identify small molecule agonists of H2AX - cell viability counter screen (AID 1224847; calls by dose curve; also: nearly all actives have a fitted effect of over 30% in size; also: potency is read from the fitted curve at half-maximal effect); details: CHO-K1 viability, CellTiter-Glo luminescence, 3 h; series mostly up to 154 µM
In short: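 Wild-type CHO-K1 cells (10% FBS medium) were plated overnight at 37C, exposed to compounds at 15 concentrations for 3 hr at 37C (0.76% DMSO final), and viability was read as CellTiter-Glo luminescence after 30 min at room temperature.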

Structure (SMILES)	Potency
c1ccc2c(c1)[nH]c1ccccc12	inactive
OC[C@@H](O)[C@@H](O[C@@H]1O[C@H](CO)[C@H](O)[C@H](O)[C@H]1O)[C@H](O)[C@@H](O)CO	inactive
C=C1C[C@H]2[C@@H]3C=C(C)C4=CC(=O)CC[C@]4(C)[C@H]3CC[C@]2(C)[C@@]1(OC(C)=O)C(C)=O	inactive
Cc1ccc([N+](=O)[O-])c(C)c1	inactive
O=C1OC2(c3ccccc31)c1cc(I)c(O)c(I)c1Oc1c2cc(I)c(O)c1I	11.3 µM (active) and 28.7 µM (active) and 8.65 µM (active)
CC(=O)[C@H]1CC[C@H]2[C@@H]3CC=C4C[C@@H](O)CC[C@]4(C)[C@H]3CC[C@]12C	inactive
O=S1(=O)CCCO1	inactive
CN(C)C	inactive
ClC/C=C/CCl	inactive
[O-]/[N+](=N\O)c1ccccc1	inactive
CCCCCC1C(=O)CCC1CC(=O)OC (configuration not stated)	inactive
Cc1ccc(S(=O)(=O)NCl)cc1	inactive
CCCCCCCCCCCCCO	inactive

assay: qHTS assay to identify small molecule antagonists of the estrogen related receptor (ERR) signaling pathway from Tox21 library (AID 1224848); details: ERR reporter cell line, luciferase antagonist mode, 18 h; series mostly up to 92.4 µM; also: nearly all actives have a fitted effect of over 50% in size; also: potency is read from the fitted curve at half-maximal effect
In short: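 Antagonist-mode screen of the Tox21 10K library in an NTP-provided ERR reporter cell line; 18 h compound exposure at 37 C, luminescence measured with ONE-Glo.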

Structure (SMILES)	Potency
O=C(O)c1cc(=O)[nH]c(=O)[nH]1	inactive
COc1cc([C@H]2Oc3cc([C@H]4Oc5cc(O)cc(O)c5C(=O)[C@@H]4O)ccc3O[C@@H]2CO)ccc1O	inactive
CC1=CC(C)(C)Nc2ccccc21	inactive
COCCOCCOCCO	inactive
O=C1CCc2ccccc2O1	inactive
FC(F)(F)C(Cl)Br (configuration not stated)	inactive
C=CCOC(=O)C(=C)C	inactive
C=CC(=O)OCCCC	inactive
C[C@]12C=CC(=O)C=C1CC[C@H]1[C@@H]3C[C@@H](O)[C@](O)(C(=O)CO)[C@@]3(C)C[C@H](O)[C@@]12F	inactive
O=C(O)c1ccc(O)cc1	inactive
CCO[Si](CCCNC(N)=O)(OCC)OCC	inactive
CCCCCC=O	inactive
IC(I)I	inactive
CN1CCOCC1	inactive
COC(=O)C(C)Oc1ccc(Oc2ncc(C(F)(F)F)cc2Cl)cc1 (configuration not stated)	39.1 µM (active)
OCCNCCO	inactive

Structure (SMILES)	Potency
NCCOCCO	inactive
CC(C)=CCO	inactive
CC(=O)Oc1c(C)c(C)c2c(c1C)CC[C@@](C)(CCC[C@H](C)CCC[C@H](C)CCCC(C)C)O2	inactive
Oc1c(Cl)ccc(Cl)c1Cl	inactive
O=C(O)CCCCCCCCCCCC(=O)O	inactive
c1ccc2c(c1)ccc1ncccc12	inactive
OC[C@@H](O)[C@@H](O[C@@H]1O[C@H](CO)[C@H](O)[C@H](O)[C@H]1O)[C@H](O)[C@@H](O)CO	inactive
C=C1C[C@H]2[C@@H]3C=C(C)C4=CC(=O)CC[C@]4(C)[C@H]3CC[C@]2(C)[C@@]1(OC(C)=O)C(C)=O	24.8 µM (active) and 21.1 µM (active)
Cc1ccc([N+](=O)[O-])c(C)c1	12.2 µM (active) and inactive
O=C1OC2(c3ccccc31)c1cc(I)c(O)c(I)c1Oc1c2cc(I)c(O)c1I	inactive
CC(=O)[C@H]1CC[C@H]2[C@@H]3CC=C4C[C@@H](O)CC[C@]4(C)[C@H]3CC[C@]12C	inactive
ClC/C=C/CCl	inactive
[O-]/[N+](=N\O)c1ccccc1	inactive
CCCCCC1C(=O)CCC1CC(=O)OC (configuration not stated)	inactive
Cc1ccc(S(=O)(=O)NCl)cc1	inactive
CCCCCCCCCCCCCO	inactive

assay: qHTS assay to identify small molecule agonists of the estrogen related receptor (ERR) signaling pathway from Tox21 library (AID 1224849; calls by dose curve; also: nearly all actives have a fitted effect of over 15% in size); details: ERR reporter cell line, ONE-Glo luciferase, 18 h; at 92.4 µM (top of the series)
In short: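 ERR reporter cell line (NTP) seeded, rested 6 h at 37 C/5% CO2, then pinned with Tox21 compounds in DMSO. After 18 h at 37 C, ONE-Glo luciferase luminescence was read following 30 min at room temperature.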

Structure (SMILES)	activity change, positive = activation
COc1cc([C@H]2Oc3cc([C@H]4Oc5cc(O)cc(O)c5C(=O)[C@@H]4O)ccc3O[C@@H]2CO)ccc1O	-26.2% (inactive)
CC1=CC(C)(C)Nc2ccccc21	1.56% (inactive) and -18.3% (inactive)
COCCOCCOCCO	3.34% (inactive) and 5.65% (inactive)
O=C1CCc2ccccc2O1	-2.99% (inactive) and -9.1% (inactive)
C=CC(=O)OCCCC	7.41% (inactive) and 1.06% (inactive)
CCO[Si](CCCNC(N)=O)(OCC)OCC	8.59% (inactive) and 5.1% (inactive)
CCCCCC=O	8.48% (inactive) and 5.45% (inactive)
CN1CCOCC1	-10.1% (inactive) and 3.72% (inactive)
COC(=O)C(C)Oc1ccc(Oc2ncc(C(F)(F)F)cc2Cl)cc1 (configuration not stated)	-47.3% (inactive) and -26.9% (inactive)
Cc1ccc(C(C)(C)C)c(O)c1	-17.4% (inactive) and -15.2% (inactive)
CC(C)=CCO	-0.501% (inactive)
O=C(O)CCCCCCCCCCCC(=O)O	-2.27% (inactive)
c1ccc2c(c1)ccc1ncccc12	-5.44% (inactive)
Cc1ccc([N+](=O)[O-])c(C)c1	6.89% (inactive)
[O-]/[N+](=N\O)c1ccccc1	4.43% (inactive) and 12.7% (inactive)
CCCCCC1C(=O)CCC1CC(=O)OC (configuration not stated)	0.33% (inactive) and 0.3% (inactive)
Cc1ccc(S(=O)(=O)NCl)cc1	5.11% (inactive) and 6.95% (inactive)

From PubChem BioAssay (Tox21)
